Measurements taken from PubChem BioAssay (Tox21).
Inconclusive results are not listed. Where a call stands in place of a potency, no number is given. Active and inactive are the calls of the source. Calls come from the whole dose curve.

These compounds were tested against 5-hydroxytryptamine receptor 2A (Homo sapiens) (UniProt P28223) (assay: 5-hydroxytryptamine receptor 2A (HTR2A) small molecule antagonists, cell-based qHTS assay (AID 1963586; note: nearly all actives have a fitted effect of over 45% in size)). Conditions: HTR2A-CHO cells, DOI-induced calcium flux, fluorescence; series mostly up to 61.5 µM.
5-hydroxytryptamine receptor 2A (Homo sapiens), sequence (P28223 whole entry, looked up): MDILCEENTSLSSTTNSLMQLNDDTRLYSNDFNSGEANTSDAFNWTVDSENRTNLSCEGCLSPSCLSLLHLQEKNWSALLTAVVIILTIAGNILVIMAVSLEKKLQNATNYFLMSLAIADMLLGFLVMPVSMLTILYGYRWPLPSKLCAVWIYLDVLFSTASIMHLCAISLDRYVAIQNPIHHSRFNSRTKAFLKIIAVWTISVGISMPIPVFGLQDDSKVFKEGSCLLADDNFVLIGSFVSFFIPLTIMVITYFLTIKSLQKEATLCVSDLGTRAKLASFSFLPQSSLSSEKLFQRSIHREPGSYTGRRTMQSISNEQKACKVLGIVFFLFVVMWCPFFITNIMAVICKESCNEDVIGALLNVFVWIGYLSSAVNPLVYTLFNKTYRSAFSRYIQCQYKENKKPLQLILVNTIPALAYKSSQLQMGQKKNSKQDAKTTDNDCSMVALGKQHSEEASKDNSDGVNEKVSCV
Text: National Center for Advancing Translational Sciences [NCATS]
Division of Preclinical Innovation [DPI]
U.S. Environmental Protection Agency [EPA]
National Institutes of Environmental Health Sciences [NIEHS]
National Toxicology Program [NTP]
U.S. Food and Drug Administration [FDA]
The HTR2A receptor is a subtype of the 5-HT2 receptor that belongs to the serotonin receptor family and is a G protein-coupled receptor (GPCR). The HTR2A-CHO cell line stably expressing human 5-hydroxytryptamine receptor 2A (HTR2A) can be used for screening antagonists of interactions between 5-HT2 and its ligands. The HTR2A-CHO calcium flux assay is a homogeneous fluorescence-based assay for detecting the intracellular calcium level using FDSS kinetic plate reader system.
Tox21 Assay Protocol Summary:
HTR2A-CHO cells were dispensed at 2000 cells/3uL/well in 1536-well black-clear bottom plates using a Multidrop Dispenser. After the assay plates were incubated at a 37 C/5% CO2 incubator for 18 h, 3 uL of Dye Loading Buffer was transferred to the assay plate by a Flying Reagent Dispenser. The assay plates were incubated at 37 C for 1h. For antagonist mode, 23 nL of compounds dissolved in DMSO, positive controls or DMSO only was transferred to the assay plate by a pin tool. After 5 min incubation at room temperature, 1.5 uL of 4-Iodo-2,5-dimethoxy-alpha-methylbenzeneethanamine hydrochloride (DOI) at 4nM was added to each well. The fluorescence intensity in the plates was measured using FDSS 7000EX kinetic plate reader for 3 min at 1 sec intervals.
Potency is the fitted concentration of half-maximal effect.

| Compound | Potency |
| --- | --- |
| Cc1c([N+](=O)[O-])c(C)c([N+](=O)[O-])c(C(C)(C)C)c1[N+](=O)[O-] | inactive |
| CSc1nc(N=[N+]=[N-])nc(NC(C)C)n1 | inactive |
| CNC(=O)Oc1ccc(N(C)C)c(C)c1 | inactive |
| CCCOc1nn(C(=O)NS(=O)(=O)c2ccccc2C(=O)OC)c(=O)n1C | inactive |
| IC(I)=C(I)I | inactive |
| Cc1nnc(-c2ccccc2)c(=O)n1N | inactive |
| CC(C)=CCOc1c2occc2cc2ccc(=O)oc12 | inactive |
| Nc1ccc([N+](=O)[O-])cc1Cl | inactive |
| CCOC(=O)C(Cl)Cc1cc(-n2nc(C)n(C(F)F)c2=O)c(F)cc1Cl (stereo not given) | inactive |
| O=[N+]([O-])c1cc(C(F)(F)F)cc([N+](=O)[O-])c1Cl | inactive |
| O=C(O)CCCCCCNC1c2ccccc2CCc2ccccc21 | inactive |
| COc1ccc(C(=O)c2c(C)n(CCN3CCOCC3)c3ccccc23)cc1 | inactive |
| CCOC(=O)CCl | inactive |
| CCCCC(=O)Cl | inactive |
| N#CC(O)c1ccccc1 (stereo not given) | inactive |
| O=S1OC[C@@H]2[C@H](CO1)[C@]1(Cl)C(Cl)=C(Cl)[C@@]2(Cl)C1(Cl)Cl (stereo not given in full) | inactive |
| O=C(CBr)OCc1ccccc1 | inactive |
| SCc1ccco1 | inactive |
| O=C(NC(=O)c1cc(F)c(F)cc1Cl)Nc1cc(F)ccc1N1CCC(C(=O)O)CC1 | inactive |
| COc1cnc(OC)n2nc(NS(=O)(=O)c3c(OCC(F)F)cccc3C(F)(F)F)nc12 | inactive |

| Compound | Potency |
| --- | --- |
| Cc1cc(C)nc(Nc2ccccc2)n1 | inactive |
| CN(C)C(=O)Nc1cccc(OC(=O)NC(C)(C)C)c1 | inactive |
| NS(=O)(=O)C(F)(F)C(F)(F)C(F)(F)C(F)(F)C(F)(F)C(F)(F)C(F)(F)C(F)(F)F | inactive |
| CN(C)CCc1c[nH]c2ccccc12 | 16.6 nM (active) |
| COC1=CC(=O)O[C@@H](CCc2ccccc2)C1 | inactive |
| c1csc(-c2ccc(-c3cccs3)s2)c1 | inactive |
| CCc1nn(C)c(C(=O)NCc2ccc(C(C)(C)C)cc2)c1Cl | inactive |
| COP(N)(=S)OC | inactive |
| CCS(=O)(=O)CCSP(=O)(OC)OC | inactive |
| C[N+](C)(C)CCOC(=O)C(O)(c1ccccc1)c1ccccc1 | inactive |
| CC(C)(C)c1ccc(CSc2cnn(C(C)(C)C)c(=O)c2Cl)cc1 | inactive |
| CCCC[N+]1(C)[C@@H]2CC(OC(=O)[C@H](CO)c3ccccc3)C[C@H]1[C@@H]1O[C@@H]12 (stereo not given in full) | inactive |
| CCOc1cccc(C2(N3CCN(c4ccccc4)CC3)CCC(C)CC2)c1 (stereo not given) | inactive |
| CNC(=O)Oc1cc(C)cc(C(C)C)c1 | inactive |
| CCCN(CCC)c1c([N+](=O)[O-])cc(S(N)(=O)=O)cc1[N+](=O)[O-] | inactive |
| N#CC(C#N)=C(C#N)C#N | inactive |
| CCCSP(=O)(OCC)SCCC | inactive |
| Nc1ccccc1-c1ccccc1 | inactive |
| CCOP(=S)(OCC)Oc1nc(Cl)n(C(C)C)n1 | inactive |
| CC(C)CCCCCCCOP(=O)(Oc1ccccc1)Oc1ccccc1 | inactive |
